Screen size: about 77,000 compounds; about 4,600 (6%) were called active. Another 1% or so got no clear call; they are omitted. What follows is part of a selection rich in actives, with near analogues and random picks from the rest. Unmarked numbers belong to inactive results.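 The calls were made as follows: active = mean inhibition above about 93%, with at least 55% of replicates each passing it (limit read from the data, passing the limit was not always enough); inconclusive = only one of those two conditions holds; inactive = neither condition holds.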

The nature of the test: growth inhibition of T. cruzi in host fibroblasts – cell-based, beta-gal Tulahuen parasites, NIH3T3 host, luminescence, primary screen (AID 624255). The following applies: T. cruzi beta-gal in NIH3T3, GalScreen luminescence, 90 h; at 8.34 µM; active compounds read high.
Regarding `CO[C@H]1CN(C)C(=O)c2ccc(NC(=O)C3CC3)cc2OC[C@H](C)N(CCc2ccccc2)C[C@H]1C`, the inhibition is 36.1%.
To `COc1ccc(NC(=O)N(C)C[C@H]2OCCCC[C@H](C)Oc3ccc(NS(C)(=O)=O)cc3C(=O)N([C@H](C)CO)C[C@@H]2C)cc1` belongs 42.5%.
Turning to `O=C([C@H]1[C@H](CO)[C@H]2Cn3c(ccc(-c4ccccc4)c3=O)[C@@H]1N2Cc1cccnc1)N1CCOCC1`, the inhibition was 28.9%.
Take `C[C@H](CO)N1C[C@H](C)[C@@H](CN(C)S(=O)(=O)c2ccccc2)Oc2ncc(-c3ccncc3)cc2C1=O`: the inhibition is 2.86%.
As for `CCCNC(=O)[C@H]1[C@H](CO)[C@H]2Cn3c(ccc(-c4cccc(F)c4)c3=O)[C@@H]1N2C(=O)CC`, the inhibition was 1.74%.
To `Cc1ccc(S(=O)(=O)N2C[C@H](O)COC[C@@H]3O[C@H](CC(=O)N[C@H]4CCN(Cc5ccccc5)C4)CC[C@H]32)cc1` belongs 51.3%; to `CC(C)NC(=O)Nc1ccc2c(c1)C(=O)N([C@@H](C)CO)C[C@@H](C)[C@@H](CN(C)S(=O)(=O)c1ccc(F)cc1)OCCCC[C@H](C)O2`, -55.2%; to `CCCN(C)C[C@@H]1Oc2cc(C#Cc3ccc(F)cc3)ccc2S(=O)(=O)N([C@H](C)CO)C[C@H]1C`, 100% (active).
To `CCCC#Cc1ccc([C@H]2[C@@H](CO)N(C(=O)C3CC3)[C@H]2C#N)cc1` belongs 74.3%; to `O=C(Nc1cc(F)ccc1F)N1CCCCN2[C@H](C1)[C@H](c1ccc(-c3cccnc3)cc1)[C@@H]2CO`, 89.5%; to `CN(C)C(=O)c1ccc(-c2ccc([C@H]3[C@H](CO)N4CCCCN(S(C)(=O)=O)C[C@@H]34)cc2)cc1`, 83.3%.
To `COc1ccc(S(=O)(=O)N(C)C[C@@H]2OCCCC[C@@H](C)Oc3ccc(NS(=O)(=O)c4ccccc4)cc3C(=O)N([C@@H](C)CO)C[C@H]2C)cc1` belongs 71.3%; to `CO[C@@H]1CN(C)C(=O)c2ccc(NC(=O)c3ccc(F)cc3)cc2OC[C@H](C)N(C(=O)c2ccc(F)cc2)C[C@@H]1C`, 33.4%.
With `COc1ccccc1C(=O)Nc1ccc2c(c1)C(=O)N(C)C[C@@H](OC)[C@@H](C)CN(CC1CC1)[C@@H](C)CO2`, the inhibition is 21.2%.
In the case of `C[C@@H]1CN([C@@H](C)CO)S(=O)(=O)c2ccc(C3=CCCCC3)cc2O[C@@H]1CN(C)C(=O)CN(C)C` it was 84.4%.
To `O=C(Nc1ccc(-c2ccccc2)cc1)[C@H]1[C@H](CO)[C@H]2Cn3c(cccc3=O)[C@H]2N1CC1CC1` belongs 170% (active); to `Cc1cccc(-c2ccc([C@@H]3[C@H](CO)N4CCCCN(C(=O)c5ccc6c(c5)OCO6)C[C@@H]34)cc2)c1`, 98.3% (active); to `CC(C)CC#Cc1ccc2c(c1)O[C@H](CN(C)C(=O)C1CC1)[C@@H](C)CN([C@@H](C)CO)S2(=O)=O`, 115% (active).
To `Cc1ccc(S(=O)(=O)Nc2ccc3c(c2)C(=O)N([C@H](C)CO)C[C@@H](C)[C@H](CN(C)Cc2ccccc2)OCCCC[C@H](C)O3)cc1` belongs 85.7%; to `COCC(=O)Nc1ccc2c(c1)OC[C@@H](C)N(Cc1cocn1)C[C@@H](C)[C@@H](OC)CN(C)C2=O`, -2.18%.
Consider `O=C(C[C@H]1C=C[C@H](NC(=O)C2CCOCC2)[C@@H](CO)O1)NCC1CC1`, for which the inhibition was -20.7%.
To `C[C@@H]1CN([C@@H](C)CO)C(=O)c2cc(NC(=O)C3CCCCC3)ccc2O[C@@H](C)CCCCO[C@@H]1CN(C)C(=O)Nc1ccccc1` belongs 3.47%.
In the case of `C[C@@H]1CCCCO[C@H](CN(C)C(=O)Nc2ccc(C(F)(F)F)cc2)[C@@H](C)CN([C@@H](C)CO)C(=O)c2cc(NC(=O)Nc3cccc4ccccc34)ccc2O1` it was 87.4%; in that of `COc1ccc(S(=O)(=O)Nc2ccc3c(c2)CC(=O)N([C@@H](C)CO)C[C@H](C)[C@@H](CN(C)Cc2ccc(C(=O)O)cc2)O3)cc1`, -13.7%.
In the case of `C[C@@H]1CCCCO[C@@H](CN(C)Cc2ccc(C(F)(F)F)cc2)[C@@H](C)CN([C@H](C)CO)C(=O)c2cc(NC(=O)Nc3ccccc3)ccc2O1` it was 110% (active); in that of `C[C@@H]1CCCCO[C@H](CN(C)C(=O)CCC(F)(F)F)[C@H](C)CN([C@H](C)CO)C(=O)c2cc(NS(C)(=O)=O)ccc2O1`, 107% (active); in that of `C[C@@H](NC(=O)C[C@@H]1CC[C@H]2[C@@H](COC[C@@H](O)CN2C(=O)Nc2cccc(F)c2)O1)c1ccccc1`, 33.4%.
Turning to `COC(=O)[C@@H]1[C@@H](CO)[C@@H]2Cn3c(ccc(-c4ccccc4)c3=O)[C@@H]2N1C(=O)C1CC1`, the inhibition was 59.9%.
Turning to `C[C@@H]1CCCCO[C@@H](CN(C)C(=O)NC2CCCCC2)[C@@H](C)CN([C@@H](C)CO)C(=O)c2cc(NC(=O)C3CCCCC3)ccc2O1`, the inhibition was 69.2%.
To `Cc1noc(C)c1NC(=O)N(C)C[C@H]1OCCCC[C@H](C)Oc2ccc(NC(=O)Nc3ccc4c(c3)OCO4)cc2C(=O)N([C@H](C)CO)C[C@@H]1C` belongs 17.1%; to `O=C(Cc1ccccn1)NCC[C@H]1CC[C@H](NS(=O)(=O)c2ccccc2)[C@@H](CO)O1`, 44.9%.
In the case of `CCCC#Cc1ccc2c(c1)O[C@H](CN(C)C(=O)CC)[C@@H](C)CN([C@H](C)CO)S2(=O)=O` it was 94.9% (active); in that of `CCCNC(=O)C[C@@H]1CC[C@H]2[C@H](COc3ccc(NC(=O)c4ccc(Cl)cc4)cc3C(=O)N2C)O1`, 29.6%; in that of `COc1cccc(S(=O)(=O)N2CCCCN3[C@H](C2)[C@@H](c2ccc(C4=CCCCC4)cc2)[C@@H]3CO)c1`, 51.4%.
In the case of `CCCNC(=O)C[C@@H]1C[C@H]2c3cc(NC(=O)Nc4ccccc4F)ccc3O[C@H]2[C@H](CO)O1` it was 10.8%; in that of `O=C(NC[C@@H]1[C@@H](c2ccccc2)[C@H](CO)N1C(=O)C1CCC1)NC1CCCC1`, -28.8%.
`Cc1ccccc1S(=O)(=O)N[C@@H]1CC[C@@H](CCNS(=O)(=O)c2cccc(F)c2)O[C@H]1CO`: the inhibition is 22%.
To `C[C@H](CO)N1C[C@H](C)[C@@H](CN(C)C(=O)Nc2ccc3c(c2)OCO3)OCCCC[C@H](C)Oc2ccc(NC(=O)Nc3ccc4c(c3)OCO4)cc2C1=O` belongs 66.3%; to `C[C@@H]1CN([C@H](C)CO)S(=O)(=O)c2ccc(-c3ccccc3)cc2O[C@H]1CN(C)C(=O)C1CCC1`, 55%; to `OC[C@H]1[C@@H](c2ccc(-c3ccccc3F)cc2)[C@@H]2CN(Cc3ccncc3)CCCCN12`, 93.1%.
For the compound `C/C=C/c1ccc([C@H]2[C@@H](C#N)N(C(=O)CN3CCOCC3)[C@@H]2CO)cc1`, the inhibition was 80.8%.
In the case of `CNC(=O)C[C@H]1CC[C@H]2[C@@H](COc3ccc(NS(=O)(=O)c4ccc(F)cc4)cc3C(=O)N2C)O1` it was 17.2%; in that of `OC[C@@H]1Nc2ccc(-c3ccc(F)cc3)cc2[C@@H]2[C@H]1CCN2Cc1ccc(F)cc1`, 22.6%.
Regarding `C[C@H](CO)N1C[C@H](C)[C@H](CN(C)Cc2ccncc2)Oc2cc(-c3ccncc3)ccc2S1(=O)=O`, the inhibition was 111% (active).
In the case of `COc1ccc(-c2ccc3c(c2)[C@@H]2[C@@H](CCN2C(=O)c2cccc(F)c2)[C@H](CO)N3)cc1`, the inhibition was 29.7%.
In the case of `COc1cccc(S(=O)(=O)N2CCCCN3[C@H](CO)[C@H](c4ccc(-c5ccncc5)cc4)[C@H]3C2)c1` it was 111% (active); in that of `COc1ccc(NC(=O)N(C)C[C@H]2Oc3cc(-c4ccncc4)ccc3S(=O)(=O)N([C@@H](C)CO)C[C@H]2C)cc1`, 53.3%; in that of `C/C=C/c1ccc([C@H]2[C@H]3CN(S(=O)(=O)c4ccccc4)CCCCN3[C@H]2CO)cc1`, 123% (active).
To `CC(=O)NC[C@@H]1[C@@H](c2ccc(-c3ccccc3F)cc2)[C@@H](CO)N1C(=O)C1CC1` belongs 108% (active); to `O=C(NC[C@@H]1[C@@H](c2ccccc2)[C@@H](CO)N1Cc1ccccn1)C1CCC1`, 31.9%; to `Cn1cnc(CCNC(=O)C[C@H]2CC[C@@H]3[C@H](COC[C@@H](O)CN3C(=O)Nc3ccc(Cl)cc3)O2)c1`, 33%.
In the case of `CCCC#Cc1ccc2c(c1)O[C@@H](CN(C)C(=O)CC)[C@H](C)CN([C@H](C)CO)S2(=O)=O` it was 68.6%; in that of `CO[C@@H]1CN(C)C(=O)c2cc(NC(=O)Nc3cccc(F)c3)ccc2OC[C@H](C)N(C)C[C@@H]1C`, -11.1%.
Turning to `COc1ccccc1S(=O)(=O)N[C@@H]1CC[C@H](CC(=O)N2CCOCC2)O[C@@H]1CO`, the inhibition is 16.9%.
For `C[C@@H]1CN([C@@H](C)CO)S(=O)(=O)c2ccc(C3=CCCC3)cc2O[C@H]1CN(C)C(=O)CC1CC1`, the inhibition was 36%.
In the case of `CC(=O)N1[C@@H](CO)[C@H](c2ccccc2)[C@@H]1CN(C)C(=O)CN1CCOCC1` it was 50.9%; in that of `C[C@H]1CN([C@@H](C)CO)C(=O)c2cc(NS(=O)(=O)c3cn(C)cn3)ccc2O[C@H]1CN(C)CC1CCCCC1`, 3.71%; in that of `CCS(=O)(=O)N1CCCCN2[C@@H](CO)[C@@H](c3ccc(-c4ccccc4)cc3)[C@@H]2C1`, 93.7% (active).
`C/C=C/c1ccc([C@@H]2[C@H](CO)N(C(C)=O)[C@H]2CN(CC)C(=O)CN(C)C)cc1`: the inhibition was 81.2%.
To `C[C@@H]1CN([C@H](C)CO)C(=O)Cc2cc(NC(=O)Cc3cn(C)c4ccccc34)ccc2O[C@@H]1CN(C)Cc1ccc(C(F)(F)F)cc1` belongs 89.6%; to `C[C@@H]1CN([C@H](C)CO)C(=O)c2cc(-c3ccccc3)cnc2O[C@H]1CN(C)C(=O)Nc1ccccc1`, -81.2%.
To `COc1ccc(NC(=O)N(C)C[C@@H]2OCCCC[C@@H](C)Oc3ccc(NC(=O)C4CCCCC4)cc3C(=O)N([C@@H](C)CO)C[C@@H]2C)cc1` belongs 36.5%.
Take `CC(=O)N1[C@H](CO)[C@@H](c2ccc(-c3ccc(F)cc3)cc2)[C@H]1CNC(=O)C1CC1`: the inhibition was -36%.
In the case of `COc1ccc(C#Cc2cnc3c(c2)C(=O)N([C@H](C)CO)C[C@H](C)[C@@H](CN(C)C)O3)cc1` it was 29.3%.

The values are drawn from PubChem BioAssay AID624255 (Broad Institute, 2012).
